Values joined by “and” are separate entries in the source; they are usually repeats but may differ in a detail not shown here. Identical values can stand only once. Results filed as inconclusive are left out. A call without a number means that no potency is given here. More than one record can exist for a structure, and the calls need not agree. Active and inactive are the calls of the source. Calls come from the whole dose curve; as a rule, active = well fitted cell-killing curve with a large enough effect in the repeat runs; inconclusive = weak or mixed curves, or effect the other way; inactive = flat fitted curve, though single readings scatter.
Assay: qHTS RealTime-Glo MT Cell Viability Assay in HEK293 cells - 8 hour (AID 1224887); note: nearly all actives have a fitted effect of over 50% in size; for activity change, negative = cytotoxicity: top concentration of the series differs between compounds
Details: RealTime-Glo luminescence; series mostly up to 76.8 µM; activity change, negative = cytotoxicity: at the top concentration
Description: U.S. Tox21 Program National Center for Advancing Translational Sciences [NCATS] NIH Chemical Genomics Center [NCGC] U.S. Environmental Protection Agency [EPA] National Institutes of Environmental Health Sciences [NIEHS] National Toxicology Program [NTP] U.S. Food and Drug Administration [FDA] Tox21 Assay Overview: Measure of cell viability is critical in the cell-base assay. Analysis of cell viability is necessary for the characterization of cell responses to cytotoxic drugs and environmental stress. A RealTime-Glo MT Cell Viability Assay to monitor cell viability in real time of continues cell culture during 40 hours of compound treatment was used to screen Tox21 10K library compounds in Hek293 cells. The RealTime-Glo MT Cell Viability Assay is a nonlytic, homogeneous, bioluminescent method to measure cell viability in real time using a simple, plate-based method. The assay involves adding NanoLuc luciferase and a cell-permeant prosubstrate to cells in culture. Viable cells reduce the proprietary prosubstrate to generate a substrate for NanoLuc luciferase. This substrate diffuses from cells into the surrounding culture medium, where it is rapidly used by the NanoLuc Enzyme to produce a luminescent signal. The signal correlates with the number of viable cells, making the assay well suited for cytotoxicity studies.
Tox21 Assay Protocol Summary: The mixture of Hek293 cell suspension and reagents were dispensed at 600cells/6 ul/well in 1536-well tissue culture treated black solid bottom plates using a Multidrop dispenser. After the assay plates were incubated at a 37 C/5% CO2 incubator for 5 hours, 23 nL of compounds dissolved in DMSO, positive and negative controls was transferred to the assay plate by a pintool work station. The plates were incubated at 37 C for 40 hours. The luminescence intensity were measured at 0h, 8h, 16h, 24h, 32h and 40h time points using ViewLux plate reader during compound treatment.
Potency is the fitted concentration of half-maximal effect.

SMILES	Potency	activity change, negative = cytotoxicity
ClC(Cl)=C(Cl)C(Cl)=C(Cl)Cl	inactive	–
Nc1ccc2ccccc2c1	inactive	–
COc1ccc(O)c(C(C)(C)C)c1	inactive	–
CNC(=S)S	inactive	–
CCCCCCCCCCCCCl	inactive	–
C[C@]12CC[C@H]3[C@@H](CCC4=CC(=O)CC[C@@H]43)[C@@H]1CC[C@@H]2O	inactive	–
CN(C)c1ccccc1	inactive	–
CCNCC	inactive	–
N#Cc1cccnc1	inactive	–
CCN(CC)C(=O)C(C)Oc1cccc2ccccc12 (stereo not given)	inactive	–
CC(C)CON=O	inactive	–
CCCCOCCOC(C)=O	inactive	–
O=NN1CCOCC1	inactive and 7.76 µM (active)	–
Clc1cccc(Cl)c1	inactive	–
COC(=O)Nc1nc2ccccc2[nH]1	inactive	–
CCCCCCCCCC(CC)c1ccc(S(=O)(=O)O)cc1 (stereo not given)	inactive	–
Cc1ccc([N+](=O)[O-])cc1	inactive	–
COP(=S)(OC)Oc1ccc(S(=O)(=O)N(C)C)cc1	inactive	–
O=C(O)c1nn(Cc2ccc(Cl)cc2Cl)c2ccccc12	inactive	–
Clc1ccc(C(Cl)(Cl)Cl)cc1	inactive	–

SMILES	Potency	activity change, negative = cytotoxicity
[Cl-].[Cl-].[Cl-].[Fe+3]	inactive	–
CCC[CH2][Sn]([Cl])([Cl])[CH2]CCC	111 nM (active)	–
CCC1(c2ccc(N)cc2)CCC(=O)NC1=O (stereo not given)	inactive	–
CN(C)c1nc(=O)n(C2CCCCC2)c(=O)n1C	inactive	–
O=C(O)CF	inactive	–
CCOC(=O)c1ccccc1N	inactive	–
CC(C)(C#N)N=NC(C)(C)C#N	inactive	–
N#Cc1nn(-c2c(Cl)cc(C(F)(F)F)cc2Cl)c(N)c1S(=O)C(F)(F)F (stereo not given)	19600 nM (active)	–
C[C@]12CCC(=O)C=C1CC[C@@H]1[C@@H]2CC[C@@]2(C)[C@H]1CC[C@]2(C)O	–	-15.3% [at 35.3 µM] (inactive)
CC(C)=CC1C(C(=O)OCc2cccc(Oc3ccccc3)c2)C1(C)C (stereo not given)	inactive	–
N#CC(c1ccccc1)c1ccccc1	inactive	–
Cc1cc(Cl)ccc1N=CN(C)C	inactive	–
OCCOCCO	inactive	–
ClC(Cl)(Cl)c1ccccc1	inactive	–
CCCCC(C#N)(Cn1cncn1)c1ccc(Cl)cc1 (stereo not given)	inactive	–
CC1=C(C(=O)Nc2ccccc2)SCCO1	inactive	–
CC(C)Nc1ccc(Nc2ccccc2)cc1	15.4 µM (active) and 17.4 µM (active)	–
Nc1ncn[nH]1	inactive	–
CCOP(=O)(O)OCC (tested in a mixture with another compound)	inactive and 54.5 µM (active)	–
CCNc1nc(Cl)nc(NC(C)(C)C#N)n1	inactive	–

Reference: PubChem BioAssay (Tox21)
